Measurements reported in the supplement of paper PMC11732987, “Enantioselective OTUD7B fragment discovery through chemoproteomics screening and high-throughput optimisation” (Communications Chemistry, 2025).

Assays:
Assay in all cases: log2 ratio of Biotin-Ahx-Ub-VS probe labelling (fragment/DMSO); higher = less target engagement (more negative = stronger competition), active = hit call of the paper (q ≤ 0.05, log2 ratio ≤ -1)
Details in all cases: compound concentration: 200 uM; treatment time: 3 h
[1] = target: USP34 (UniProt Q70CQ2)
Outline: (§1)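 Triplicate samples of HEK293T lysate, 495 µg each, received fragment at 200 µM or vehicle for 3 h, followed by Biotin-Ahx-Ub-VS (0.5 µM final) for 1 h. After NeutrAvidin enrichment of labelled DUBs and LysC/trypsin digestion, peptides were run by diaPASEF LC-MS/MS. The values are average log2 fragment/vehicle ratios from global-median-normalised Spectronaut label-free quantities, tested by unpaired t-test on proteins having ≥2 unique peptides.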

[2] = target: T1, USP36 (UniProt Q9P275)
T1 sequence (whole entry): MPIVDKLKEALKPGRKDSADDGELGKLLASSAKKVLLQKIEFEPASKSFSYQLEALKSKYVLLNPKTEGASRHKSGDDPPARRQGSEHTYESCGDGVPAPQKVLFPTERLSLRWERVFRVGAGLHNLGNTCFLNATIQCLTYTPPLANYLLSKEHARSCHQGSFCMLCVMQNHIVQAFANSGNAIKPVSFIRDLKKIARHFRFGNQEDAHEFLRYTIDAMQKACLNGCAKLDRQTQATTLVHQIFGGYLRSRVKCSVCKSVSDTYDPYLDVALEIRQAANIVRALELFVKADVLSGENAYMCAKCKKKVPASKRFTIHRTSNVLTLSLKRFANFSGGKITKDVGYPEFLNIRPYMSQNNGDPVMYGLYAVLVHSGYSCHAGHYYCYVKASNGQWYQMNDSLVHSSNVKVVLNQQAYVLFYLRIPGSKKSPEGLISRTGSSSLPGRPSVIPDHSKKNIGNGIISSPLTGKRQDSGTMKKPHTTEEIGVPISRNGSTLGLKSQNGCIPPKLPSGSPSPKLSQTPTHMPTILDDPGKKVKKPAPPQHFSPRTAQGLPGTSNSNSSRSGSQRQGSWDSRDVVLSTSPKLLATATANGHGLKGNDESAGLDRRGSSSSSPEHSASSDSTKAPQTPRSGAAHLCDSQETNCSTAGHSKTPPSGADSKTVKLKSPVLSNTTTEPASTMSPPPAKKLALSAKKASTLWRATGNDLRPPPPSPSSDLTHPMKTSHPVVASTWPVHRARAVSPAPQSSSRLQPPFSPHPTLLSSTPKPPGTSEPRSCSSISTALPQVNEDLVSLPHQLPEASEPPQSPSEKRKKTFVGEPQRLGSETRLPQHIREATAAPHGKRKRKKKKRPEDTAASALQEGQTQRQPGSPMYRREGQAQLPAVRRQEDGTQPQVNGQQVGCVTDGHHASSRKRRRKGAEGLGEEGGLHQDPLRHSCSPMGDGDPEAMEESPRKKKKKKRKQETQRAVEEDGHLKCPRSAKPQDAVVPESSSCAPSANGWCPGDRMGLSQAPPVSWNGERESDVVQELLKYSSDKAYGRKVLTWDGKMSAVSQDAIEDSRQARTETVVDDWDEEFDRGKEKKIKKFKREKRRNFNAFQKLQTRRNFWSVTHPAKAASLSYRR
Outline: as §1

[3] = target: T2, USP38 (UniProt Q8NB14)
T2 sequence (whole entry): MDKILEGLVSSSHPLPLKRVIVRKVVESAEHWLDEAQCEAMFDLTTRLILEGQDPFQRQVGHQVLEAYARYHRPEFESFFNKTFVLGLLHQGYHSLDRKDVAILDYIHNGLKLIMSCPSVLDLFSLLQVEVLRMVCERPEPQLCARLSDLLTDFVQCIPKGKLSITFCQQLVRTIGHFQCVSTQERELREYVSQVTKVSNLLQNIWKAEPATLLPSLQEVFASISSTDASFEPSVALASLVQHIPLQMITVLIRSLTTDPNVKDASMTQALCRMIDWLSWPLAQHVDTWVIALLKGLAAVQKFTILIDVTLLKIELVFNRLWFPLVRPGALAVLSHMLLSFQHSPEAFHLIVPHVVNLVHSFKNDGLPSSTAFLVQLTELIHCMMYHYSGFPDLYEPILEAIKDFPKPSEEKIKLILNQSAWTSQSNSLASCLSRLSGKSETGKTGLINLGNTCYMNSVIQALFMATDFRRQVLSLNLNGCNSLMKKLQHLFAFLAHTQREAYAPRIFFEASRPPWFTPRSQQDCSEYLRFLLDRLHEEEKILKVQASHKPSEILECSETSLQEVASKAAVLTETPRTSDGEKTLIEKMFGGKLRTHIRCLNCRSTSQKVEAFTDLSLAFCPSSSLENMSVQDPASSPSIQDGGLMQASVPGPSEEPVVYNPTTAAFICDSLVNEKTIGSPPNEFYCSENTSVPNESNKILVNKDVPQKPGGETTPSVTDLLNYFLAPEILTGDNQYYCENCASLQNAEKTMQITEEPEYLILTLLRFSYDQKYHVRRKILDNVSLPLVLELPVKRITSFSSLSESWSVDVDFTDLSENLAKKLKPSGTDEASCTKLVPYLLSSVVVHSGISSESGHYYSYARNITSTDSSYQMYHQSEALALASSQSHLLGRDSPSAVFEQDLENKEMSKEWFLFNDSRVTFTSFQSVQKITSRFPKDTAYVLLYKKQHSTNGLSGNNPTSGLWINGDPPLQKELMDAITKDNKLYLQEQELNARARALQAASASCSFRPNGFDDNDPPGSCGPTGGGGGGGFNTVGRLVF
Outline: as §1

[4] = target: T3, USP39 (UniProt Q53GS9)
T3 sequence (whole entry): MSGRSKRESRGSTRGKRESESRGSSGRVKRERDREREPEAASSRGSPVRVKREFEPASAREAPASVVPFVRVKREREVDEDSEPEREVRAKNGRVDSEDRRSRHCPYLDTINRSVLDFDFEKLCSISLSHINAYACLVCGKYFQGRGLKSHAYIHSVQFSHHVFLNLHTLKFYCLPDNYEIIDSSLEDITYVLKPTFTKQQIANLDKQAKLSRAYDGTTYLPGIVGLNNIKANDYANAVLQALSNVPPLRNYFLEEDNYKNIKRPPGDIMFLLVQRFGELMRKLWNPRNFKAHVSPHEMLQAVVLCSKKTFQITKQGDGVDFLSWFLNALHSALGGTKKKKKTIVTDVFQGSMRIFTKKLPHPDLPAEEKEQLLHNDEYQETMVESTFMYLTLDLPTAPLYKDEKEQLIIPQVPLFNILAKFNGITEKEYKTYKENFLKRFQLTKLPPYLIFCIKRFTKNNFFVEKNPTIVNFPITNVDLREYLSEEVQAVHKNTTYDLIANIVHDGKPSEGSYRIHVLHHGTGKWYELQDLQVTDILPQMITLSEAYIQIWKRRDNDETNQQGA
Outline: as §1

[5] = target: T4, USP4 (UniProt Q13107)
T4 sequence (whole entry): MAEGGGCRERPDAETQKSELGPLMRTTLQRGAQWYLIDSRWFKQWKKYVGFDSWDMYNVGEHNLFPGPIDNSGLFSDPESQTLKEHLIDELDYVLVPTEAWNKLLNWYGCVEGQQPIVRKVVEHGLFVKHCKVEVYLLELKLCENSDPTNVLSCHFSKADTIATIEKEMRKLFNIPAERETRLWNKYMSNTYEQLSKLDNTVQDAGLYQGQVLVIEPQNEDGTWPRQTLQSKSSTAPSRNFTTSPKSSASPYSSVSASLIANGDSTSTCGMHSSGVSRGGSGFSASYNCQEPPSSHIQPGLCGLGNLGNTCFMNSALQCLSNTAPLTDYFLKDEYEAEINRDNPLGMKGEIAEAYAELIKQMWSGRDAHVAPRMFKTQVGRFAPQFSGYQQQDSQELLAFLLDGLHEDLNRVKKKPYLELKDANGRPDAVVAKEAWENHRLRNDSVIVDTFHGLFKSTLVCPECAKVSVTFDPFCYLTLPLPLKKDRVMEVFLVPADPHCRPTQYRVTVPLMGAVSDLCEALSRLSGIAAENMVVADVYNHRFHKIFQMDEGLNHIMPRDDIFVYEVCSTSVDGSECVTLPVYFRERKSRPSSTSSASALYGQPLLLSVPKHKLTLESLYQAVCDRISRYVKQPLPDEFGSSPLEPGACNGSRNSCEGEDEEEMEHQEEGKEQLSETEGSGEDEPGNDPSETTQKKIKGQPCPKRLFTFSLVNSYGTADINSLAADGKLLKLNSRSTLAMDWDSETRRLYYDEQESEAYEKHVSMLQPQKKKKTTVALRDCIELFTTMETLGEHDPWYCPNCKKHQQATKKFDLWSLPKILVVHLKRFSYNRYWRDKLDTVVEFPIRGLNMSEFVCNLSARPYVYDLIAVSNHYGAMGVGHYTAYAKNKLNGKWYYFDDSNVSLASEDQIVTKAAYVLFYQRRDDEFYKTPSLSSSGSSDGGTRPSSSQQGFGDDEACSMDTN
Outline: as §1

Measured: log2 ratio of Biotin-Ahx-Ub-VS probe labelling

Sequence of USP34 (Q70CQ2 whole entry, the tested form may be a part): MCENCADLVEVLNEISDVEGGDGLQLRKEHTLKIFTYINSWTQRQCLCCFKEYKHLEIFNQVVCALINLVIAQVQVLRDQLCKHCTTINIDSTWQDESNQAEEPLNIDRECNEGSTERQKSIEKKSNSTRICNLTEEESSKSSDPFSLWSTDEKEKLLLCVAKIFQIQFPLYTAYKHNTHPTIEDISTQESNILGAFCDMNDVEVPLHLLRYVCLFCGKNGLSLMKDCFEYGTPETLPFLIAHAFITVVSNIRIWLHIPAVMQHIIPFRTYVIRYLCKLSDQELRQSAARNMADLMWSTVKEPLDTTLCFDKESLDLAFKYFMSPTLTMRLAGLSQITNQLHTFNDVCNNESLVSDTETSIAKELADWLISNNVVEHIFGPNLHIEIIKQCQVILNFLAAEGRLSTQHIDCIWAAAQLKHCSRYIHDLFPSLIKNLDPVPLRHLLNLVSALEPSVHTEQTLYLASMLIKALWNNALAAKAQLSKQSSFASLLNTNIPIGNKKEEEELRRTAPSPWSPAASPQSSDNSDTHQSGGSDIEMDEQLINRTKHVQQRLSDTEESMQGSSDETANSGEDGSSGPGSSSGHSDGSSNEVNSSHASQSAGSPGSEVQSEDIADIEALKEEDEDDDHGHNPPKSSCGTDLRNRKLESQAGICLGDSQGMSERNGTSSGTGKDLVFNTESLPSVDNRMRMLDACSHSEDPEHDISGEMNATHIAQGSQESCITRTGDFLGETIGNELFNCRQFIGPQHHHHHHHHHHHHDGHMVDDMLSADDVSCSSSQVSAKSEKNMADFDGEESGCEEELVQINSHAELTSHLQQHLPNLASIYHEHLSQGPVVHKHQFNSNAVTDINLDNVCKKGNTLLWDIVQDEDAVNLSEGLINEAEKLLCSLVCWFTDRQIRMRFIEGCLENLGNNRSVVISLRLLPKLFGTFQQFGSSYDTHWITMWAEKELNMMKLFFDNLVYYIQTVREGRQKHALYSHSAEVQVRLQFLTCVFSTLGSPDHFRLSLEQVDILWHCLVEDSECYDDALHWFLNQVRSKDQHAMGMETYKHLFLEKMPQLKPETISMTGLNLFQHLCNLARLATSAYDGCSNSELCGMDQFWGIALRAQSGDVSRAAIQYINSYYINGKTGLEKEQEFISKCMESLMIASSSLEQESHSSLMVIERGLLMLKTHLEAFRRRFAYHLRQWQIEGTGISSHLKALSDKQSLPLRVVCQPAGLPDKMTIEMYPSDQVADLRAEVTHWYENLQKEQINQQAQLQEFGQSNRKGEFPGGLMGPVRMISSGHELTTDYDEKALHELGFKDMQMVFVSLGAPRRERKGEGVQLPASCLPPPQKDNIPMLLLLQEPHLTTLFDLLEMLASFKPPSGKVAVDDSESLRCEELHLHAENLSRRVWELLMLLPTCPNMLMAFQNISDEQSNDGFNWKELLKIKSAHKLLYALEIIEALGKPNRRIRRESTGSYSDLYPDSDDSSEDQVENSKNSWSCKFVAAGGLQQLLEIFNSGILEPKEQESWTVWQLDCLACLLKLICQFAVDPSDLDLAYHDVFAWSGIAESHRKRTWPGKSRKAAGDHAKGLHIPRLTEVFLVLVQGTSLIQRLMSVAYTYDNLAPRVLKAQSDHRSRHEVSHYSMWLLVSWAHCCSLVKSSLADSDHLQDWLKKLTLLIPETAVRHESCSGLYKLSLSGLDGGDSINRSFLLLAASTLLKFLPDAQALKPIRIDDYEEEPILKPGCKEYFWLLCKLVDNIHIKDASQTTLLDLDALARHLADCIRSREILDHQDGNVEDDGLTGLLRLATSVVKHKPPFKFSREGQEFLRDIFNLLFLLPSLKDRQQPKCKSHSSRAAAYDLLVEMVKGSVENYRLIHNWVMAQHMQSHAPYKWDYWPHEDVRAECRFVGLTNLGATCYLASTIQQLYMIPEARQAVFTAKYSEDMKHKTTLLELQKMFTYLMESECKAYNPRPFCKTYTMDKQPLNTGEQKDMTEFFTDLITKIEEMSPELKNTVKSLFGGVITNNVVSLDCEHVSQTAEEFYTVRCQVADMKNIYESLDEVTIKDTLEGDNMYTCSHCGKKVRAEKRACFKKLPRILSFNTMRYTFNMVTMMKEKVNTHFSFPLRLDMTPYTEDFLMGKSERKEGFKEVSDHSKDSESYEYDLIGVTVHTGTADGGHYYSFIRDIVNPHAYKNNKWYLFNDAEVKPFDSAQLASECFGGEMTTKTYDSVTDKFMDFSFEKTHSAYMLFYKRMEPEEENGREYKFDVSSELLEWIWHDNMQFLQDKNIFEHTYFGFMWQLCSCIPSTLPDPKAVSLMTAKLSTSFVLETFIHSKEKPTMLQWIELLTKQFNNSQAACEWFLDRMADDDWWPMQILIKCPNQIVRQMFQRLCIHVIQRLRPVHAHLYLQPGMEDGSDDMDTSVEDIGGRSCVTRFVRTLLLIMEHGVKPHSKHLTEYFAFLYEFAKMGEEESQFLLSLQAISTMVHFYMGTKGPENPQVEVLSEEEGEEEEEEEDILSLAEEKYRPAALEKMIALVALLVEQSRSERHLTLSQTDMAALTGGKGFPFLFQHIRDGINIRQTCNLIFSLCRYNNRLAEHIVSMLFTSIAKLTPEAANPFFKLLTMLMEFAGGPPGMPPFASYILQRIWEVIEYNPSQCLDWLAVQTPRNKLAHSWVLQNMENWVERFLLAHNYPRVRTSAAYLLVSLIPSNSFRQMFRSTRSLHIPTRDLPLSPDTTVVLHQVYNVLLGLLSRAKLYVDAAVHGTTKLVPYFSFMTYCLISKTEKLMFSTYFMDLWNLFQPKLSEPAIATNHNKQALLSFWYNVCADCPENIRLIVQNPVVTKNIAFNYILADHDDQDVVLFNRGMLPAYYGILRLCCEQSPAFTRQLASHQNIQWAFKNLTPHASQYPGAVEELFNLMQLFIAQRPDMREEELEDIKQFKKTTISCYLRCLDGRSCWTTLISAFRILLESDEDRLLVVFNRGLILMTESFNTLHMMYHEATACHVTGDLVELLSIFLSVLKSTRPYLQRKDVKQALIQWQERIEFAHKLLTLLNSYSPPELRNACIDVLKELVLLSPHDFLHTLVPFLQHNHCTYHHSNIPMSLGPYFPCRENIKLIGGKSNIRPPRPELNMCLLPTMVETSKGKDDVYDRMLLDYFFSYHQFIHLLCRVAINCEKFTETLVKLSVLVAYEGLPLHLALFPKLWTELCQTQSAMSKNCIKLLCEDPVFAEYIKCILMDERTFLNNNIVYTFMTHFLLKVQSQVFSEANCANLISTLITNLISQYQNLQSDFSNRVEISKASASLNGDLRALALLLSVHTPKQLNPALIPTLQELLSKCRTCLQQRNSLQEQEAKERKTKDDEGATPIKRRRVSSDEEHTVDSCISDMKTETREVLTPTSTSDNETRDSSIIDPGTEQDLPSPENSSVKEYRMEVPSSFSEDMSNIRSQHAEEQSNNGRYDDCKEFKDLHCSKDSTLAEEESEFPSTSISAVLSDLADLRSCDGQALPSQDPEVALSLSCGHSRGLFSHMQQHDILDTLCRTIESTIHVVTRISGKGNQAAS

Cl.O=C(CCl)N1CCCC(c2ncc[nH]2)C1 (stereo not given)
inactive: [1] 0.00166 | [2] 0.0764 | [3] -0.0133 | [4] 0.00979 | [5] 0.124
